PubChem BioAssay (NCI)
Where “and” joins values, the source holds several entries; their conditions need not be identical. Equal values may be shown once. Compounds without any hit were thinned out: in the full panel of roughly 79,000, 15% have a hit. Some compounds were tested as several samples or in several runs, with calls that do not always agree. Calls of active or inactive are those of the source. No stated cut-off is given here; in the data, active means growth inhibition above about 70%; inactive means the rest.

Tests used:
[1] = NCI Yeast Anticancer Drug Screen. Data for the rad50 strain (AID 155);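 further: 0% = growth of vehicle-only cultures of the same strain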; settings: S. cerevisiae rad50 strain growth inhibition; at 50.0 µM; stronger effect = higher value
Outline: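 Yeast carrying a defined DNA repair defect were exposed to test compounds, and growth was compared with vehicle-treated controls to give percent inhibition.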

[2] = NCI Yeast Anticancer Drug Screen. Data for the mec2-1 strain (AID 157); settings: S. cerevisiae mec2-1 strain, at 50.0 µM, stronger effect = higher value
Outline: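 mec2-1 yeast strain, carrying an alteration in DNA damage repair or cell cycle control, was exposed to compounds; growth inhibition was measured relative to vehicle-treated controls.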

[3] = NCI Yeast Anticancer Drug Screen. Data for the sgs1 mgt1 strain (AID 161);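 further: 0% = growth of cultures given vehicle only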; settings: S. cerevisiae sgs1 mgt1 strain, at 50.0 µM, stronger effect = higher value
Outline: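 Growth of a repair-deficient yeast mutant was monitored after compound treatment and expressed as inhibition relative to vehicle-treated cultures.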

[4] = NCI Yeast Anticancer Drug Screen. Data for the cln2 rad14 strain (AID 165);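 further: 0% = growth equal to vehicle treated cultures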; settings: S. cerevisiae cln2 rad14 strain, at 50.0 µM, stronger effect = higher value
Outline: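 Yeast carrying cln2 and rad14 alterations (cell cycle control and DNA damage repair) were exposed to compounds. Growth inhibition was measured against vehicle-treated controls.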

[5] = NCI Yeast Anticancer Drug Screen. Data for the bub3 strain (AID 167); settings: S. cerevisiae bub3 mutant strain, at 50.0 µM, stronger effect = higher value
Outline: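 Compounds were applied to a genetically altered yeast strain carrying a cell-cycle control defect. Growth inhibition was scored against vehicle-treated controls.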

[6] = NCI Yeast Anticancer Drug Screen. Data for the mlh1 rad18 strain (AID 175); settings: S. cerevisiae mlh1 rad18 strain growth inhibition; at 50.0 µM; stronger effect = higher value
Outline: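 Growth inhibition of the yeast strain was measured after compound exposure and expressed relative to vehicle-treated controls. The strain carries defined defects in DNA damage repair.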

Measured: growth inhibition

COc1cc(C2c3cc4c(cc3C(O)[C@H]3COC(=O)C23)OCO4)cc(OC)c1O (stereo partly drawn)
inactive: [1] -38.8% | [2] -50.8% | [3] -27.1% | [4] -1.8% | [5] -13.9% | [6] 38.6%

Nc1ccc([N+](=O)[O-])cc1Cl
inactive: [1] 11.8% | [2] -7.3% | [3] 45.2% | [4] 19% | [5] 12.9% | [6] 34%

Nc1ccc(Cl)c(C(F)(F)F)c1
inactive: [1] 0.85% | [2] -16.6% | [3] -12.1% | [4] -18.4% | [5] -1% | [6] 2.6%

CC12OC1(C)C1C(=O)OCC1C2=O (stereo not drawn)
inactive: [1] 3.4% | [2] 3.6% | [3] -3.45% | [4] 3.95% | [5] 3% | [6] -0.95%

N#CC(C#N)/C=C/[Se]c1ccccc1
inactive: [1] 14.2% | [2] 1.65% | [3] 2.1% | [4] 26.8% | [5] 0.35% | [6] 3.6%

Cc1cc(S(=O)(=O)[O-])ccc1-n1nc(C)[c-](N=Nc2cc(S(=O)(=O)[O-])ccc2C(=O)[O-])c1=O.[Cr+3].[Na+].[OH-] (stereo not drawn)
inactive: [1] -19.4% | [2] -30.5% | [3] -11.6% | [4] -35.4% | [5] -16.3% | [6] -17.1%

CC(C)(C)c1cc(C#N)cc(Br)c1OP(=O)(Oc1c(Br)cc(C#N)cc1C(C)(C)C)c1ccccc1
inactive: [1] -9.6% | [2] -7.5% | [3] -28.8% | [4] -3% | [5] -24% | [6] -17.6%

NC(=O)c1c([N+](=O)[O-])ccc(N(CCCl)CCCl)c1[N+](=O)[O-]
inactive: [1] -5.1% | [2] 1.25% | [3] -12.9% | [4] 4.75% | [5] -5% | [6] -6.05%

C=CC(=O)OCCN(C)C
inactive: [1] 1.5% | [2] -4.65% | [3] -4.4% | [4] -0.25% | [5] 2.1% | [6] 1.65%

[C-]#[N+]C1CCCCC1.[C-]#[N+]C1CCCCC1.[Ni].[S-]c1ccccc1.[S-]c1ccccc1
inactive: [1] 37.5% | [2] 16% | [3] 40.4% | [4] 20.1% | [5] 3.5% | [6] 36.6%

C(=C/[PH+](c1ccccc1)c1ccccc1)/[PH+](c1ccccc1)c1ccccc1.C(=C/[PH+](c1ccccc1)c1ccccc1)/[PH+](c1ccccc1)c1ccccc1.C(=C/[PH+](c1ccccc1)c1ccccc1)/[PH+](c1ccccc1)c1ccccc1.[Pt]
inactive: [1] 8.65% | [2] 17.6% | [3] 36% | [4] 36.9% | [5] 13.8% | [6] 36.5%

CC[n+]1cccc2ccccc21
inactive: [1] -0.45% and 56.5% | [2] -6.7% and 60.2% | [4] -11.2% and 5.65% | [5] -4.9% and 20.5% | [6] -25.2% and 66.7%
-6.7% (inactive) and 73.5% (active): [3]

O=C(N=[C-]c1ccc[oH+]1)c1cccnc1.O=C(N=[C-]c1ccc[oH+]1)c1cccnc1.[Ni+2]
inactive: [1] -24.7% | [2] -34.5% | [3] -3.4% | [4] -25.4% | [5] -31.8% | [6] 5.65%

CCOc1ccc([N+](=O)[O-])cc1CNCCBr
inactive: [1] 3.3% | [2] -1.3% | [3] -0.45% | [4] -22.1% | [5] -3.1% | [6] 12.2%

CC12CCC(O)CC1CCC1C2CCC2(C)C(C3=CC(=O)OC3)CCC12 (stereo not drawn)
inactive: [1] 7.05% | [2] 18.4% | [3] 30.6% | [4] 12.1% | [5] 12.1% | [6] 42.5%

NC(Cc1ccc(Cl)cc1)P(=O)(O)O (stereo not drawn)
inactive: [1] 7.7% | [2] -4.35% | [3] -6.75% | [4] -53.9% | [5] -12.1% | [6] -16.1%

CCCN1CCC2(CC1)COCc1ccccc12
inactive: [1] 30.8% | [2] 26.9% | [3] 28.4% | [4] 12.6% | [5] 15.1% | [6] 34.8%

CC(=O)OCC1OC(OC(C)=O)C(N(CCCl)CCCl)C(OC(C)=O)C1OC(C)=O (stereo not drawn)
inactive: [1] 2.2% | [2] 7% | [3] 6.75% | [4] 23.9% | [5] -2.25% | [6] -33.6%

CC(O)CCC(=O)c1ccoc1 (stereo not drawn)
inactive: [1] 6.4% | [2] 10.7% | [3] 1.45% | [4] 8.15% | [5] 14.3% | [6] -71.7%

CC1NCCc2c1[nH]c1cc(O)ccc21 (stereo not drawn)
inactive: [1] 4.55% | [2] -10.9% | [3] 5.5% | [4] -9.2% | [5] -21.5% | [6] 3.1%

Cn1c(=O)n(C2(C)C[Se]C2)c2ccccc21
inactive: [1] -11.5% | [2] -15.7% | [3] -16.8% | [4] -15.4% | [5] -13.7% | [6] -22.5%

CCC1C2CC3C4N(C)c5ccccc5C45CC(C2C5O)N3C1O (stereo not drawn)
inactive: [1] 20.9% and -6.8% and -4.75% | [2] -7.75% and 5.2% and -40.8% | [3] -16.9% and 15.7% and -14.2% | [4] -17.9% and -3.4% and -0.6% | [5] 13.6% and -10.1% and -32.2% | [6] -11.4% and -41% and -23.6%

CN(C)c1ccc(C=Cc2ccc([N+](=O)[O-])cc2)cc1.[C-]#[O+].[C-]#[O+].[C-]#[O+].[Cr]
inactive: [1] -16.1% | [2] -5.1% | [3] -11.6% | [4] 24.8% | [5] -7.35% | [6] -10.1%

C1CCC2[N-]CCCC2C1.C1CCC2[N-]CCCC2C1.O=[N+]([O-])O.O=[N+]([O-])O.[Cu+2] (stereo not drawn)
inactive: [1] 21.6% | [2] 21.6% | [3] 15.2% | [4] -19.2% | [5] -4.35% | [6] 25.1%

CC12CC3CC(C1)CC(N=[N+]=[N-])(C3)C2
inactive: [1] -16.4% | [2] -1.3% | [3] -2.65% | [4] 1.3% | [5] -0.95% | [6] -2.6%

O=C(Nc1ccc(O)cc1)c1c(O)[nH]c(=S)[nH]c1=O
inactive: [1] -11.7% | [2] -13.1% | [3] 6.25% | [4] -56.5% | [5] 1.7% | [6] 4.65%

CS[P+]1(C)C=C(N2CCOCC2)CC1 (stereo not drawn)
inactive: [1] 37.4% | [2] 15.2% | [3] 0.6% | [4] -8% | [5] 8.8% | [6] 10.3%

CN1CN(c2ccccc2)C2(CCN(CCCSc3ccccc3NC(=O)/C=C/c3ccccc3)CC2)C1=O
inactive: [1] 20% | [2] -3.95% | [3] 18.8% | [4] 18.9% | [5] 41.3% | [6] 34.2%

COP(=O)(NC12CC3CC(CC(C3)C1)C2)OC
inactive: [1] -4.75% | [2] 5.45% | [3] -13.4% | [4] 15.7% | [5] -1.1% | [6] -16.7%

COC(=O)C1=C(N2CCCC2)C2c3ccccc3SC12C(=O)OC (stereo not drawn)
inactive: [1] 20.1% | [2] 10.8% | [3] -0.25% | [4] 0.7% | [5] 14.2% | [6] 9.3%

O=NN(CCF)C(=O)NCCO
inactive: [1] 1.9% | [2] -7.3% | [3] 7.75% | [4] 12.4% | [5] 1.75% | [6] -32.2%

COC(C(=O)C(O)C(C)O)C1Cc2cc3cc(OC4CC(OC(C)=O)C(OC5CC(O)C(OC)C(C)O5)C(C)O4)cc(O)c3c(O)c2C(=O)C1OC1CC(OC2CC(OC3CC(C)(O)C(OC(=O)C(C)C)C(C)O3)C(O)C(C)O2)C(O)C(C)O1 (stereo not drawn)
inactive: [1] 1.55% and 17.7% | [2] -5.45% and 28.8% | [3] -24.6% and 17.3% | [4] 52.5% and 58% | [5] -19.4% and 35.5% | [6] 1.2% and 17.1%

CN(C)c1c2c(=O)n(C)c(=O)n(C)c2nc2cccc[n+]12
inactive: [1] 21.9% | [2] 22.9% | [3] -5.2% | [4] 2.9% | [5] 5.95% | [6] 11.6%

CSC(SC)P(=O)(Oc1ccccc1)Oc1ccccc1
inactive: [1] -10.4% | [2] 2.85% | [3] 1.4% | [4] 4.45% | [5] 8.7% | [6] 10.6%

CC(=O)O[C@H]1C(=O)[C@@]2(C)C(C(OC(=O)c3ccccc3)[C@]3(O)C[C@H](OC(=O)C(OC(=O)CCCC(=O)NCCCN(C)C)C(NC(=O)c4ccccc4)c4ccccc4)C(C)=C1C3(C)C)C1(OC(C)=O)COC1C[C@@H]2O (stereo partly drawn)
inactive: [1] -1.1% | [2] -0.35% | [3] 3.8% | [4] -10.3% | [5] -0.95% | [6] 7.35%

C=CCOC(N)=O
inactive: [1] 6.85% | [2] 8.3% | [3] -0.3% | [4] 20.9% | [5] 22.5% | [6] 1.65%

O=C(C(Cl)Cl)N1CCCCC1
inactive: [1] -5.2% | [2] -0.3% | [3] -5.5% | [4] 4.65% | [5] 0% | [6] 39.9%

COc1cc(C(c2c(O)c3ccccc3oc2=O)c2c(O)c3ccccc3oc2=O)cc(OC)c1OC
inactive: [1] -2.1% | [2] -8.15% | [3] -10.2% | [4] 0.9% | [5] -11.7% | [6] -2.85%
